Source: PubChem BioAssay (Tox21)
Several values for one entry are separate records, joined by “and”; a condition that tells them apart may be missing. Equal values may be shown once. Records with an inconclusive call do not appear. Entries that show only a call come without a potency. More than one record can exist for a structure, and the calls need not agree. Activity calls are given as the source filed them. The call rests on the fitted dose curve; in most records, active means well fitted curve in the direction sought with a large enough effect in the repeat runs; inconclusive means weak or mixed curves; inactive means no such curve, though single readings can be large; an effect the other way counts as inactive or inconclusive.

Assays:
[1] = target: Cytochrome P450 1A2 (Homo sapiens) (UniProt P05177); experiment: Cytochrome P450 Family 1 Subfamily A Member 2 (CYP1A2) small molecule antagonists: luciferase reporter qHTS assay (AID 1671199); conditions: P450-Glo CYP1A2 enzyme, luciferin luminescence, 1 h; series mostly up to 115 µM
Procedure, shortened: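 Luminescence from luciferin formed by CYP1A2 from a proluciferin substrate, read 20 min after detection reagent. Compound was pre-incubated 10 min with enzyme-substrate, and reaction started with NADPH regeneration solution for 1 h at room temperature; furafylline control.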

[2] = target: Voltage-gated inwardly rectifying potassium channel KCNH2 (Homo sapiens) (UniProt Q12809); experiment: Human Ether-a-go-go-Related Gene (hERG) channel small molecule antagonists: fluorescence cell-based qHTS assay (AID 1671200); conditions: hERG-U2OS cells, FluxOR thallium flux fluorescence; series mostly up to 76.8 µM
Procedure, shortened: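 Cell line hERG-U2OS; dye FluxOR II, 1 h RT dark; Tl+ stimulus; ex 480/em 540 nm, read each second for 2 min.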

[3] = target: Cytochrome P450 3A4 (Homo sapiens) (UniProt P08684); experiment: Cytochrome P450 Family 3 Subfamily A Member 4 (CYP3A4) small molecule antagonists: luciferase reporter qHTS assay (AID 1671201); conditions: P450-Glo CYP3A4 enzyme, luciferin luminescence, 1 h; series mostly up to 115 µM
Procedure, shortened: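 Room-temperature assay throughout: 10 min compound–enzyme/substrate preincubation, 1 h reaction after NADPH regeneration solution, 20 min detection. Luciferin formed from proluciferin substrate is quantified by luminescence.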
Further: nearly all actives have a fitted effect of over 50% in size.
Potency means the concentration at half of the fitted maximal effect.

Sequence of Voltage-gated inwardly rectifying potassium channel KCNH2 (Homo sapiens) (Q12809 whole entry, looked up): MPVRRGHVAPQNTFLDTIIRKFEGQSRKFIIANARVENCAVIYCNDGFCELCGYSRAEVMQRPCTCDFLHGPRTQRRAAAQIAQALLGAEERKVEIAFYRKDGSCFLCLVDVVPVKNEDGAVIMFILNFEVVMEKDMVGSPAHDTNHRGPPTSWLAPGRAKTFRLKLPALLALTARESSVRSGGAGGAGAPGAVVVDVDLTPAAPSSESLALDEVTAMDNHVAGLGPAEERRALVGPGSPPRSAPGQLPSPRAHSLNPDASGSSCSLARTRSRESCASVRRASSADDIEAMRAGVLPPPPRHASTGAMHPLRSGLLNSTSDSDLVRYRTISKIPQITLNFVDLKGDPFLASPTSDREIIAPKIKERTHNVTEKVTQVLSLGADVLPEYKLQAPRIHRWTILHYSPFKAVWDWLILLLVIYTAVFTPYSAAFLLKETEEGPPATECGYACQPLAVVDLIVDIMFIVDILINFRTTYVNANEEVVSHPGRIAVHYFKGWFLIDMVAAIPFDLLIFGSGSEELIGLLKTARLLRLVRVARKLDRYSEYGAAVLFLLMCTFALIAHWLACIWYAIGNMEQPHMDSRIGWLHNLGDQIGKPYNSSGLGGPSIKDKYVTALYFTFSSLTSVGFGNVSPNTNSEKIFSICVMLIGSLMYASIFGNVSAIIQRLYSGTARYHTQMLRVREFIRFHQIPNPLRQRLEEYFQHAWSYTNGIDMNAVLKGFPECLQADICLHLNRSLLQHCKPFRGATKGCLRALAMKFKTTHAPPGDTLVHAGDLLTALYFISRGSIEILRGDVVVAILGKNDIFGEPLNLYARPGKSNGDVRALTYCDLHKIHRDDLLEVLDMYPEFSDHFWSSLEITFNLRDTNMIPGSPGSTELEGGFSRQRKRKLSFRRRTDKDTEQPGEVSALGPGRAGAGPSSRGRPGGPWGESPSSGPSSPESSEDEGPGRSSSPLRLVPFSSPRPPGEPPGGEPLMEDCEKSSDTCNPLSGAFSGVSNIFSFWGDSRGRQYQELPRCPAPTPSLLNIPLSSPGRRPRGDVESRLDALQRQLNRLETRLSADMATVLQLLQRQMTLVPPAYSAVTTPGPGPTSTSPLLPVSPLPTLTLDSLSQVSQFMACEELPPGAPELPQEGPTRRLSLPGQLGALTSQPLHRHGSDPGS
Sequence of Cytochrome P450 3A4 (Homo sapiens) (P08684 whole entry, looked up): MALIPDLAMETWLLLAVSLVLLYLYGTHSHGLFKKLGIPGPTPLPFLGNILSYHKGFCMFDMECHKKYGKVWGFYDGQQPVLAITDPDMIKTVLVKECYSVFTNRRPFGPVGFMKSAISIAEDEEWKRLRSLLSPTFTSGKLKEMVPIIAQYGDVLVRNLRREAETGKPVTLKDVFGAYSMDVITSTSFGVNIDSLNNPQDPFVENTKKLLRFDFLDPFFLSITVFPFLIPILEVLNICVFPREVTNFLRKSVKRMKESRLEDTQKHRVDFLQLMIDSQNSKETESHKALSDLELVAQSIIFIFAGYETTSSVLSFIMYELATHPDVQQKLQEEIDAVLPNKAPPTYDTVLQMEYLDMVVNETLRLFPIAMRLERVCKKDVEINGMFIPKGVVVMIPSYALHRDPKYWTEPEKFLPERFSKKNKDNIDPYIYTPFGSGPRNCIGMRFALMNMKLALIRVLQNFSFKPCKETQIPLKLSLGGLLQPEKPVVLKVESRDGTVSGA
Sequence of Cytochrome P450 1A2 (Homo sapiens) (P05177 whole entry, looked up): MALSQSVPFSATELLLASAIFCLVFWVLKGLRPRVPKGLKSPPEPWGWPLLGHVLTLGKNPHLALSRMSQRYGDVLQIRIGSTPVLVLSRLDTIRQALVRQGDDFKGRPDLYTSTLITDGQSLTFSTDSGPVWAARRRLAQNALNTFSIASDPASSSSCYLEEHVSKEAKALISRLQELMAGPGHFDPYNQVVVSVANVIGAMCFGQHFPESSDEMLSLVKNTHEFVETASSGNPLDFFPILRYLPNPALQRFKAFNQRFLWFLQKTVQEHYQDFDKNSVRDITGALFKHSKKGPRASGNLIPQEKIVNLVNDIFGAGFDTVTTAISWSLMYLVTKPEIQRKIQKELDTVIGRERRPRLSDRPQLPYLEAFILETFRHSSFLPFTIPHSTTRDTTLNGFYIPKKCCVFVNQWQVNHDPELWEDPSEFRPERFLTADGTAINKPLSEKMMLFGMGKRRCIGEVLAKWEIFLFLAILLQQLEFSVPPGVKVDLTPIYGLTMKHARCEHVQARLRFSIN

O=C(OCc1ccccc1)c1ccccc1
Potency [1]: 31.8 µM (active) and 35.6 µM (active) and 13.8 µM (active)
Potency [2]: inactive
Potency [3]: inactive

Cc1cnc(NC(=O)C2=C(O)c3ccccc3S(=O)(=O)N2C)s1
Potency [1]: inactive
Potency [2]: inactive

CO[C@H]1C=CO[C@@]2(C)Oc3c(C)c(O)c4c(O)c(c(/C=N/N5CCN(C)CC5)c(O)c4c3C2=O)NC(=O)/C(C)=C\C=C[C@H](C)[C@H](O)[C@@H](C)[C@@H](O)[C@@H](C)[C@H](OC(C)=O)[C@@H]1C
Potency [1]: inactive
Potency [2]: inactive

NC(=O)N1c2ccccc2C=Cc2ccccc21
Potency [1]: inactive
Potency [2]: inactive

C1CNCCN1
Potency [1]: 41.1 µM (active) and inactive
Potency [2]: inactive

CCOCCO
Potency [1]: inactive
Potency [2]: inactive

CC(=O)OC/C=C(C)/C=C/C=C(C)/C=C/C1=C(C)CCCC1(C)C
Potency [1]: inactive
Potency [2]: inactive

Cc1cccc2ccccc12
Potency [1]: inactive
Potency [2]: inactive
Potency [3]: inactive

COC(=O)c1ccc(O)cc1
Potency [1]: 32 µM (active) and 35.6 µM (active) and 27.5 µM (active)
Potency [2]: inactive
Potency [3]: inactive

CC1(C)O[C@@H]2[C@@H](CO[C@@]3(COS(N)(=O)=O)OC(C)(C)O[C@@H]23)O1
Potency [1]: inactive
Potency [2]: inactive
Potency [3]: inactive

COc1cc(O)c(C(=O)c2ccccc2)cc1S(=O)(=O)O
Potency [1]: inactive
Potency [2]: inactive
Potency [3]: inactive

COC(=O)c1ccc(C=O)cc1
Potency [1]: 42.3 µM (active)
Potency [2]: inactive

O=C(O)CCCCC1CCSS1 (centres undefined)
Potency [1]: inactive
Potency [2]: inactive

CC(C)CC(C)CC(O)CC(C)C (centres undefined)
Potency [1]: inactive
Potency [2]: inactive

COc1cc(C=O)ccc1O
Potency [1]: inactive
Potency [2]: inactive
Potency [3]: inactive

CCCCCCCCCCCCCCCCCC(=O)OCC(O)CO (centres undefined)
Potency [1]: inactive
Potency [2]: inactive

CCCCOC(=O)CCCCCCCCC(=O)OCCCC
Potency [1]: inactive
Potency [2]: inactive
Potency [3]: inactive

COc1ccc(O)cc1
Potency [1]: inactive
Potency [2]: inactive

CC(O)COc1ccccc1 (centres undefined)
Potency [1]: inactive
Potency [2]: inactive
Potency [3]: inactive

COc1ccc(C(=O)c2ccccc2)c(O)c1
Potency [1]: 19.7 µM (active) and 22.4 µM (active) and 12.9 µM (active)
Potency [2]: 38.3 µM (active) and inactive

NC(=O)OCC(COC(N)=O)c1ccccc1
Potency [1]: inactive
Potency [2]: inactive
Potency [3]: inactive

NC(=O)N/N=C/c1ccc([N+](=O)[O-])o1
Potency [1]: inactive and 41.5 µM (active)
Potency [2]: inactive

NCCNc1cccc2ccccc12
Potency [1]: 632 nM (active) and 778 nM (active) and 723 nM (active)
Potency [2]: inactive

C[C@]12CC[C@@H]3c4ccc(O)cc4C[C@@H](CCCCCCCCCS(=O)CCCC(F)(F)C(F)(F)F)[C@H]3[C@@H]1CC[C@@H]2O (some centres undefined)
Potency [1]: inactive
Potency [2]: inactive

COCCOCCOC
Potency [1]: inactive
Potency [2]: inactive

CCCCOCCOCCSC#N
Potency [1]: 6.67 µM (active) and 11.1 µM (active)
Potency [2]: inactive
Potency [3]: inactive

Oc1cccc(O)c1
Potency [1]: inactive
Potency [2]: inactive

CCN1CCCC1=O
Potency [1]: inactive
Potency [2]: inactive

CC(=O)c1ccc(S(=O)(=O)NC(=O)NC2CCCCC2)cc1
Potency [1]: inactive
Potency [2]: inactive
Potency [3]: inactive

OCCCc1ccccc1
Potency [1]: 35.6 µM (active)
Potency [2]: inactive
Potency [3]: inactive

Cc1c(N(C)CS(=O)(=O)O)c(=O)n(-c2ccccc2)n1C
Potency [2]: inactive

Nc1ccc(N=Nc2ccccc2)c(N)n1
Potency [2]: inactive

CC(C)=CCC/C(C)=C/CO
Potency [2]: inactive

CN/C(=C\[N+](=O)[O-])NCCSCc1ccc(CN(C)C)o1
Potency [1]: inactive and 24.5 µM (active)
Potency [2]: inactive
Potency [3]: inactive

CCCCCCCCCCCCCC(=O)OC(C)C
Potency [1]: inactive
Potency [2]: inactive
Potency [3]: inactive

CN(C)Cc1cc(CN(C)C)c(O)c(CN(C)C)c1
Potency [1]: inactive
Potency [2]: inactive
Potency [3]: inactive

Cc1cccc(Nc2cc(Cl)nc(SCC(=O)O)n2)c1C
Potency [1]: inactive
Potency [2]: inactive
Potency [3]: inactive

CCOC(=O)C(C)(C)Oc1ccc(Cl)cc1
Potency [2]: inactive

C=C(C)C(N)=O
Potency [1]: inactive
Potency [2]: inactive
Potency [3]: inactive

CC1=NN(c2ccccc2)C(=O)C1
Potency [2]: inactive

CCc1cc(C(N)=S)ccn1
Potency [2]: inactive

N[C@@H](Cc1c[nH]c2ccccc12)C(=O)O
Potency [2]: inactive

NC(=O)NO
Potency [2]: inactive

COc1ccccc1NC(=O)CC(C)=O
Potency [1]: 31.3 µM (active) and 35.6 µM (active)
Potency [2]: inactive
Potency [3]: 63.3 µM (active)

C[C@]12C[C@H](O)[C@H]3[C@@H](CCC4=CC(=O)CC[C@@]43C)[C@@H]1CC[C@@H]2C(=O)CO
Potency [2]: inactive
